Here are results for 38 targets from the supplement of paper PMC12819154, “High-throughput peptide-centric local stability assay extends protein–ligand identification to membrane proteins, tissues and bacteria” (Nature Structural & Molecular Biology, 2025).

UniProt P83510, sequence (P83510 whole entry): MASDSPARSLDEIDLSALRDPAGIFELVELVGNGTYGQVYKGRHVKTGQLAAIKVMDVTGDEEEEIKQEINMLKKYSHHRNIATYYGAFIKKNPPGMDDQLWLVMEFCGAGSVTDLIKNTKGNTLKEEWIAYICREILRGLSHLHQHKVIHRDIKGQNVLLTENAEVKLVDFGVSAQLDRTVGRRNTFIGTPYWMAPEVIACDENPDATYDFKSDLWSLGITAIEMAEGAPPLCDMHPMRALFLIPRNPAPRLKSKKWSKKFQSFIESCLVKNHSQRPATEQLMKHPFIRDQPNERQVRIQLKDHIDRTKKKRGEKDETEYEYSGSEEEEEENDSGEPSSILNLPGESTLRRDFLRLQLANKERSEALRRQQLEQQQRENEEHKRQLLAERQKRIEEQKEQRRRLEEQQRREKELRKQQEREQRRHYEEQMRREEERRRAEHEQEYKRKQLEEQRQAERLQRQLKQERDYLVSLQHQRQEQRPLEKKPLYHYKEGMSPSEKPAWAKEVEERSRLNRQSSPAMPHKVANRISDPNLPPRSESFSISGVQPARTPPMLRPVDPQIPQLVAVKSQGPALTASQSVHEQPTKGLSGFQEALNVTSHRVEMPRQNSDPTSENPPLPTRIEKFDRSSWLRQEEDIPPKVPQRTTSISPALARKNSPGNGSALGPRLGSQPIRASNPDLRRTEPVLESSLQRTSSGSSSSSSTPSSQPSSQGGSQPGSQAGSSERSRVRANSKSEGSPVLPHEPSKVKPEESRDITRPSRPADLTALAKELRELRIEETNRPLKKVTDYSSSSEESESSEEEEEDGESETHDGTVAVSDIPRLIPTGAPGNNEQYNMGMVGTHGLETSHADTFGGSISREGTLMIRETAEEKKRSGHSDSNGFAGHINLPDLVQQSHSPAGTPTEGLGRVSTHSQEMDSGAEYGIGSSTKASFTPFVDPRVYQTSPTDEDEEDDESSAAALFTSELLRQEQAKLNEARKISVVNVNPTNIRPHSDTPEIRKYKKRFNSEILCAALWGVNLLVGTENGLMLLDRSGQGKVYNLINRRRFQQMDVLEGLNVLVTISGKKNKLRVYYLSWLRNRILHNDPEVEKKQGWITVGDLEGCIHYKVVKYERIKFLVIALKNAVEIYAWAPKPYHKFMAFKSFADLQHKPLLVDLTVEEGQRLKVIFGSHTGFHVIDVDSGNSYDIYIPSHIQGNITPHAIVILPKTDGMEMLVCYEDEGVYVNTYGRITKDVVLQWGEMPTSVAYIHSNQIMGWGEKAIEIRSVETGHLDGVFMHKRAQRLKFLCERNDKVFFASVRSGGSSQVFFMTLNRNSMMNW
UniProt P47802, sequence (P47802 whole entry): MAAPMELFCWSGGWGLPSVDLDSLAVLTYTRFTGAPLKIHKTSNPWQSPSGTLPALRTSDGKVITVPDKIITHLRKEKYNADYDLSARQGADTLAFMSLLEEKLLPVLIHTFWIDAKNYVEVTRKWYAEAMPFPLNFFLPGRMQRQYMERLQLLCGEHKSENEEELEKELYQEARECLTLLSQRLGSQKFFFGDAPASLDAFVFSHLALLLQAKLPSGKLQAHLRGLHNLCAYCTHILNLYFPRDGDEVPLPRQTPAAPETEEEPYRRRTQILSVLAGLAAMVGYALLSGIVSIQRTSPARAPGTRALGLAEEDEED
UniProt Q9QXX4, sequence (Q9QXX4 whole entry): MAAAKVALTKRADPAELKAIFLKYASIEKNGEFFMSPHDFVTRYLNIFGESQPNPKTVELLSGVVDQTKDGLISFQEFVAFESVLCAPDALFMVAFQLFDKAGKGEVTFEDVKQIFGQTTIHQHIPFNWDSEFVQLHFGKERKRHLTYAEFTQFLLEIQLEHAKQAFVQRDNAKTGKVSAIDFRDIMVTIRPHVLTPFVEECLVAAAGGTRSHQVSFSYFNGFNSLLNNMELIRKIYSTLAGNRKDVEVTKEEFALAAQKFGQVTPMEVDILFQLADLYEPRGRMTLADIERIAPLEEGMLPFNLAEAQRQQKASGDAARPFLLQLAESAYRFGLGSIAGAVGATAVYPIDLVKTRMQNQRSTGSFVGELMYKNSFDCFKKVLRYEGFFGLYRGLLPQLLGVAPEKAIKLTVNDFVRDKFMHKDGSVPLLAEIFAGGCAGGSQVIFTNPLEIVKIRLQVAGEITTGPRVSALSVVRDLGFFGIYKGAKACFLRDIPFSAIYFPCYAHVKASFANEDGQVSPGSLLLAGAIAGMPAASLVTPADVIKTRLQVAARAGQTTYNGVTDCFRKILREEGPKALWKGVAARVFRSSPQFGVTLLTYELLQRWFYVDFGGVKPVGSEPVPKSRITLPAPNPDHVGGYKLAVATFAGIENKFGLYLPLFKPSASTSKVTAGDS
UniProt P42932, sequence (P42932 whole entry): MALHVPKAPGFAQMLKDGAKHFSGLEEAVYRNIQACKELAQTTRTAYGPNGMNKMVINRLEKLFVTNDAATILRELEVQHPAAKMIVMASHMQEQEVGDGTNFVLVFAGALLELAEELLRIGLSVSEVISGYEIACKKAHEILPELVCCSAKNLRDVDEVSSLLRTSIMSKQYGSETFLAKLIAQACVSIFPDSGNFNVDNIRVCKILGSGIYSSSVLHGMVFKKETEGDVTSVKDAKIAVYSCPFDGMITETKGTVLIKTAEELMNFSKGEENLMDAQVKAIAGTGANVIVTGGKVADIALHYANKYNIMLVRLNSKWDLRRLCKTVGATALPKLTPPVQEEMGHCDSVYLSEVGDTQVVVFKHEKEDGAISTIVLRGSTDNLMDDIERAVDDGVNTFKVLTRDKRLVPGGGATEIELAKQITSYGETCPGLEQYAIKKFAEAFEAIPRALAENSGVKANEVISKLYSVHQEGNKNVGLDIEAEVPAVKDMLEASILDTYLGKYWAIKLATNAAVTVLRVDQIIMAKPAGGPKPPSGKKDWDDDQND
UniProt Q7TT50, sequence (Q7TT50 whole entry): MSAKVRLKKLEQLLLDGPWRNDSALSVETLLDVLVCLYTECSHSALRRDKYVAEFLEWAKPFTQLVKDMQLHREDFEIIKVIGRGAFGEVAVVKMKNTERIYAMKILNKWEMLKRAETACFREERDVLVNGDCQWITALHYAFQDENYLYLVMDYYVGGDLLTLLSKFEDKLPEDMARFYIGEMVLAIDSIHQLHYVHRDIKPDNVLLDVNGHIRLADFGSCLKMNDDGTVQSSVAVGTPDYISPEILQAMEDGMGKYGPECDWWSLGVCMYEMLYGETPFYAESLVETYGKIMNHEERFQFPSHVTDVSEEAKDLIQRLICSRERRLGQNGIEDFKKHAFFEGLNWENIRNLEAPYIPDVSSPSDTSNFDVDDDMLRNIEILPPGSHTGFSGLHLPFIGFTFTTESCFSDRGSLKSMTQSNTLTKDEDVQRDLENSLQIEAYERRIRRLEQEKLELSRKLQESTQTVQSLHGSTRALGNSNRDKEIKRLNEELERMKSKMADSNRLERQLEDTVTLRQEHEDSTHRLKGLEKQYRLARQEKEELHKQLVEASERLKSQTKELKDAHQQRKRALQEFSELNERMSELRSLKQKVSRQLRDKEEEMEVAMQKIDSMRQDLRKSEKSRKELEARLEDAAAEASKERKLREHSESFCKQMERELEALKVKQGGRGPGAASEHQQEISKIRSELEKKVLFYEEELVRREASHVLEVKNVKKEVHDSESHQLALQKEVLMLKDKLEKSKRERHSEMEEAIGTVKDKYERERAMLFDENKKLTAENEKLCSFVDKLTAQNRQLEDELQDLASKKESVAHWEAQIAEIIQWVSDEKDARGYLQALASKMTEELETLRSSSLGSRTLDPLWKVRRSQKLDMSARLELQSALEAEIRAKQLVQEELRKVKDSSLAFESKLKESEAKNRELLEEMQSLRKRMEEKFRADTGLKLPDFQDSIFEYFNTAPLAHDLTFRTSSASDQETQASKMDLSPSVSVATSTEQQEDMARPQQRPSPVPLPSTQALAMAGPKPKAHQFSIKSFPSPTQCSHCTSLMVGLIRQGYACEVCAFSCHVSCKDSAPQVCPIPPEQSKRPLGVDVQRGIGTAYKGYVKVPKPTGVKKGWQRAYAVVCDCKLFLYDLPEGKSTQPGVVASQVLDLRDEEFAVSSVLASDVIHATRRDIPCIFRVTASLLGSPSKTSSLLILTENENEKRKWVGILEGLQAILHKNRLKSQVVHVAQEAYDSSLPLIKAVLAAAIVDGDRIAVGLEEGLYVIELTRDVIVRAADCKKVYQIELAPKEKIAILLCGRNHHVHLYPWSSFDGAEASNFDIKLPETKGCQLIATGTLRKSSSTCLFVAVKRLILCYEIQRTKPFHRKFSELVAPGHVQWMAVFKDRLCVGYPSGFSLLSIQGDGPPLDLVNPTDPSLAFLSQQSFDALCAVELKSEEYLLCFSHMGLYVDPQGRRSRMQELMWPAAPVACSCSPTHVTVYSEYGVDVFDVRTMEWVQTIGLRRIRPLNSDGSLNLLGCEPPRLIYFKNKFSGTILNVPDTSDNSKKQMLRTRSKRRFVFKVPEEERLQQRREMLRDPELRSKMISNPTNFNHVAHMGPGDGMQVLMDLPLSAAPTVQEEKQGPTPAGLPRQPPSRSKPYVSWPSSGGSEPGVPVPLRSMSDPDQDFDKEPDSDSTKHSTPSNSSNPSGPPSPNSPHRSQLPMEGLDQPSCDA
UniProt Q9D6M3, sequence (Q9D6M3 whole entry): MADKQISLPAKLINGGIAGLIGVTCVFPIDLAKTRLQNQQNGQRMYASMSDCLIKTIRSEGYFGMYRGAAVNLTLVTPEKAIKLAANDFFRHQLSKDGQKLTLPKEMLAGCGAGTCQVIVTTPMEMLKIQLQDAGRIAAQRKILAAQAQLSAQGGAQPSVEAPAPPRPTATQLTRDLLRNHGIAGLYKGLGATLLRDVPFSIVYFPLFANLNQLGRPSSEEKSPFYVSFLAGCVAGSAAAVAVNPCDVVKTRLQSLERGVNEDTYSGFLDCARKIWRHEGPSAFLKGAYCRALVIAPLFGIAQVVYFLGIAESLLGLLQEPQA
UniProt P09813, sequence (P09813 whole entry): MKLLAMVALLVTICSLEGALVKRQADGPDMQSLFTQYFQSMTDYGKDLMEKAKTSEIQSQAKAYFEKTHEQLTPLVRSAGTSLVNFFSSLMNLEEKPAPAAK

Compound in the test: CN[C@@H]1C[C@H]2O[C@@](C)([C@@H]1OC)n1c3ccccc3c3c4c(c5c6ccccc6n2c5c31)C(=O)NC4 [staurosporine]
Put plainly: log2 fold change of tryptic peptide abundance, ligand vs vehicle (limited proteolysis) (log2 ratio); higher = more trypsin-susceptible (destabilized). To be noted: ligand concentration: 20 uM; sample: mouse liver crude lysate; replicate design: treated separately.
Regarding “UniProt Q07417 (peptide sequence: GISAFLVPMPTPGLTLGKKEDK, peptide start residue: 209)”, the log2 fold change turned out to be 0.268.

For “UniProt Q8R0Y8 (peptide sequence: MQTAGVTGHQHGSILSTLR, peptide start residue: 254)”, the log2 fold change stood at 0.401.

For the target “UniProt P35917 (peptide sequence: VLGHGAFGK, peptide start residue: 850)”, the log2 fold change came out at 1.38.

“UniProt Q64028 (peptide sequence: PQIAQMSLYER, peptide start residue: 24)”: the log2 fold change came out at 0.725.

“UniProt P42932 (peptide sequence: AIAGTGANVIVTGGK, peptide start residue: 282)”: the log2 fold change is -0.803.

Regarding “UniProt P09813 (peptide sequence: THEQLTPLVR, peptide start residue: 68)”, the log2 fold change was 0.46.

As for “UniProt Q9QZL0 (peptide sequence: DLKPSNILLDPELHAK, peptide start residue: 143)”, the log2 fold change is -1.1.

For the target “UniProt Q8BK48 (peptide sequence: DFRPPYVK, peptide start residue: 447)”, the log2 fold change was -1.1.

For “UniProt O70503 (peptide sequence: IQKPTLDKPSAETFVK, peptide start residue: 242)”, the log2 fold change was determined as 0.192.

Take “UniProt Q6PDN3 (peptide sequence: VSDVYDIEER, peptide start residue: 1482)”: the log2 fold change is -1.2.

On to “UniProt Q9D8V0 (peptide sequence: SSSDMPETITSR, peptide start residue: 62)”, for which the log2 fold change is -1.22.

Turning to “UniProt P24456 (peptide sequence: RVQQEIDAVIGQVR, peptide start residue: 333)”, the log2 fold change is -0.553.

With “UniProt Q7TT50 (peptide sequence: FQFPSHVTDVSEEAK, peptide start residue: 300)”, the log2 fold change is -1.06.

As to “UniProt O89112 (peptide sequence: AFPNPYADYNK, peptide start residue: 5)”, the log2 fold change is 0.594.

“UniProt Q64133 (peptide sequence: ELGIETYK, peptide start residue: 83)”: the log2 fold change was -0.486.

For “UniProt A6X919 (peptide sequence: AGTAAPAPDGLAGR, peptide start residue: 60)”, the log2 fold change was found to be 0.335.

Turning to “UniProt Q99KG5 (peptide sequence: VLYYMEK, peptide start residue: 347)”, the log2 fold change is -0.236.

As for “UniProt Q3U3Q1 (peptide sequence: VIELPLRPQLSLDCR, peptide start residue: 230)”, the log2 fold change is -2.

For the target “UniProt Q8C050 (peptide sequence: VLGTGAYGK, peptide start residue: 53)”, the log2 fold change is -1.37.

As to “UniProt Q8VEB1 (peptide sequence: DLKPENILLDDYGHIR, peptide start residue: 311)”, the log2 fold change was -0.743.

“UniProt P47962 (peptide sequence: GAVDGGLSIPHSTK, peptide start residue: 165)”: the log2 fold change worked out at 0.536.

For “UniProt Q99N91 (peptide sequence: GNEYQPSNIK, peptide start residue: 50)”, the log2 fold change was determined as 0.323.

For “UniProt Q9QXX4 (peptide sequence: AGQTTYNGVTDCFRK, peptide start residue: 555)”, the log2 fold change came out at 0.466.

For “UniProt Q8VCH6 (peptide sequence: LTQGETLR, peptide start residue: 368)”, the log2 fold change turned out to be 0.499.

On to “UniProt P83510 (peptide sequence: NIATYYGAFIK, peptide start residue: 81)”, for which the log2 fold change is -0.608.

As for “UniProt Q61578 (peptide sequence: NVINTFTQTAR, peptide start residue: 94)”, the log2 fold change amounted to 0.834.

Take “UniProt Q8BX94 (peptide sequence: TALPAPMFTR, peptide start residue: 62)”: the log2 fold change is 0.84.

Take “UniProt Q9D826 (peptide sequence: INVCYWR, peptide start residue: 224)”: the log2 fold change is 0.236.

Consider “UniProt P28652 (peptide sequence: NLINQMLTINPAKR, peptide start residue: 247)”, for which the log2 fold change was -2.11.

Regarding “UniProt Q8VCR2 (peptide sequence: ALLPSMLR, peptide start residue: 154)”, the log2 fold change is -0.279.

Regarding “UniProt P48962 (peptide sequence: MMMQSGRK, peptide start residue: 238)”, the log2 fold change amounted to 0.293.

As to “UniProt P47802 (peptide sequence: EKYNADYDLSAR, peptide start residue: 77)”, the log2 fold change was -0.346.

For the target “UniProt P35980 (peptide sequence: TNSTFNQVVLK, peptide start residue: 39)”, the log2 fold change came out at 0.658.

“UniProt Q9QVP9 (peptide sequence: CWDYDPSDRPR, peptide start residue: 661)”: the log2 fold change is -1.22.

Take “UniProt Q99MK8 (peptide sequence: DLKPANILLDEHGHVR, peptide start residue: 317)”: the log2 fold change was -0.735.

Turning to “UniProt Q9D6M3 (peptide sequence: LAANDFFR, peptide start residue: 84)”, the log2 fold change came out at 0.616.

Regarding “UniProt Q05421 (peptide sequence: FGPVFTLHLGQR, peptide start residue: 64)”, the log2 fold change worked out at 0.247.

For the target “UniProt O54785 (peptide sequence: GFFGQAIK, peptide start residue: 340)”, the log2 fold change is -0.88.
